High-throughput results deposited in PubChem BioAssay by several laboratories.
S1P2 blocker: blocks the human S1P2 receptor | inhibition, % at 5 µM | hit rate 0.21% among 97,000 | cell-based S1P2 antagonist assay, inhibition at 5 uM; in the data active = inhibition above about 45%;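 also: CRE beta-lactamase reporter cells expressing human S1P2 stimulated with S1P; 0% = agonist at EC80 alone and 100% = agonist plus reference antagonist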
Target sequence (O95136 whole entry, looked up): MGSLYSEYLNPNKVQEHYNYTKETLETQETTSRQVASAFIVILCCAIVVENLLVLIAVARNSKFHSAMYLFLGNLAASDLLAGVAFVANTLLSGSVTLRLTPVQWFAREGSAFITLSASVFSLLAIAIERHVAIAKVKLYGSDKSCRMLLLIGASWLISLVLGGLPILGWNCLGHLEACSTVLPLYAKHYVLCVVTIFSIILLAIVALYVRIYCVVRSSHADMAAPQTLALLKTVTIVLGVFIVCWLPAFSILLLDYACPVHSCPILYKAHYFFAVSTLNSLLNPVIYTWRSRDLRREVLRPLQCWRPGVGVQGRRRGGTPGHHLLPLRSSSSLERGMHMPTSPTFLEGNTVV
Phagocyt inh: blocks phagocytosis by macrophages; J774A.1 macrophage IgG-bead phagocytosis, imaging; inhibition, % at 5 µM; hit rate 0.07% among 110,000; AID 1029;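 active = inhibition above the mean of the plate negative controls plus 5 SD, cut at about 13% in these data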;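 also: phagocytic index as fraction of beads internalized from green versus red external bead signal; plate controls were DMSO negative control for no effect and cytochalasin-D positive control for full effect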
S1P2 agonist: agonists of human S1P2 receptor; O95136; hit rate 0.46% among 97,000; activation, % at 4.5 µM; S1P2-expressing cell line, agonist reporter read-out; in the data active = activation above about 16%;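 also: 0% = vehicle low control and 100% = maximal reference agonist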
GALR2 antag: GALR2 (human) receptor antagonism. GALR2-expressing cells, antagonist mode. inhibition, % at 4 µM. hit rate 0.39% among 140,000. AID 828; in the data active = inhibition above about 27%;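 also: cells stimulated with galanin 1-16 at roughly its EC80; 0% = agonist challenge control and 100% = basal control without agonist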
GALR2 agonist: activates the human galanin receptor 2 | GALR2-expressing cells, agonist activation read-out | activation, % (no concentration beside the values) | hit rate 0.48% among 140,000 | AID 803; in the data active = activation above about 5%, passing the limit was not always enough;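 also: 0% = vehicle buffer wells and 100% = reference agonist at full effect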
GALR2 ag confirm: confirmation of human galanin receptor 2 (GALR2) agonists; shares compounds with GALR2 agonist; GALR2-expressing cells, agonist activation; activation, % at 5.6 µM; hit rate 10% among 460; in the data active = activation above about 8.4%;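 also: 0% = buffer-only vehicle wells and 100% = full reference agonist response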
BLA activ ctr: activates beta-lactamase reporter in GALR2 agonist counterscreen; shares compounds with GALR2 agonist; CHO NFAT-bla reporter, beta-lactamase FRET activation; activation, % at 5.6 µM; hit rate 10% among 460;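 active = activation above the screen-wide mean activation plus 3 SD, cut at about 8% in these data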;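 also: 0% = DMSO with PBS wells and 100% = thapsigargin positive control wells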
An asterisk follows results filed as active; · = no result given. This is a sample that favours compounds with a hit; in the whole collection about 1.3% have one here.

SMILES	S1P2 blocker	Phagocyt inh	S1P2 agonist	GALR2 antag	GALR2 agonist	GALR2 ag confirm	BLA activ ctr
Cc1cccc(S(=O)(=O)c2c(N)n(/N=C/c3ccco3)c3nc4ccccc4nc23)c1	15	0	-9	0	54*	0	-1
O=C(NC(=S)Nc1ccc(NC(=O)c2cccs2)cc1)c1cc2ccccc2o1	·	8	·	4	11*	3	2
COC(=O)c1sc(=S)sc1C(=O)OC	7	-1	-4	16	-3	·	·
N#Cc1c(NC(=O)c2ccccc2Cl)n(Cc2ccccc2)c2nc3ccccc3nc12	·	-4	·	10	8.2*	4	7
N#C/C(=C\c1c(N2CCCCC2)nc2ccccn2c1=O)C(=O)NC1CCS(=O)(=O)C1 (configuration not stated)	·	·	·	-6	13*	0	0
Cc1cc(C)c(-c2c(O)c3cnn(-c4ccccc4)c3[nH]c2=O)c(C)c1	·	-6	·	9	34*	-1	-4
NC(=O)C(c1ccc(Cl)cc1Cl)c1ncc(C(F)(F)F)cc1Cl (configuration not stated)	13	·	-5	-15	-2	·	·
Cc1nn(C)c(C)c1/C=N/NC(=O)CCn1cc([N+](=O)[O-])cn1	·	-4	·	-5	92*	-1	-1
Cc1ccc(/C(N)=N/OC(=O)c2ccco2)cc1	-12	·	-6	11	-3	·	·
CC(=O)NCCn1c(SCc2ccccc2F)nc2ccccc2c1=O	-2	2	-7	5	0	·	·
Cc1cc(C)cc(-n2c(SCC(=O)Nc3cccc(S(=O)(=O)NC4=NCCCCC4)c3)nc3ccccc3c2=O)c1	·	-6	·	-7	1	·	·
CC(C)N1C(=O)S/C(=C/c2cccnc2)C1=O	21	·	-7	8	-2	·	·
O=C(c1cccs1)N1CCN(Cc2ccccc2[N+](=O)[O-])CC1	·	-7	·	15	-1	·	·
CCN(CC)c1ccc(/C=C2\C(=O)N(c3ccc([N+](=O)[O-])cc3)N=C2N2CCOCC2)cc1	7	·	-6	-5	-3	·	·
CCC(C)C(NC(=O)c1ccccc1NC(=O)c1ccc(OC)cc1)C(=O)NCc1ccco1 (configuration not stated)	6	-1	0	1	14*	7	4
Nc1c(C(=O)NCc2ccccc2)c2nc3ccccc3nc2n1CCCN1CCOCC1	·	-2	·	-16	16*	11*	23*
COc1ccc2cc3c(N)nn(C(=O)Cc4ccccc4OC)c3nc2c1	11	0	-4	-7	-4	·	·
CCCCN1C(=O)C(O)=C(C(C)=O)C1c1ccccc1 (configuration not stated)	3	-1	-5	-13	172*	-1	-3
CCNc1ccc(Br)cc(C(=O)/C=C/c2ccc(Cl)cc2Cl)c1=O	15	·	-10	9	-2	·	·
Cc1ccc(-n2c(COc3c(C)cccc3C)nnc2SCC(=O)Nc2nccs2)cc1	-1	-1	-4	-12	65*	1	1
O=C(Cn1c2ccccc2c(=O)c2ccccc21)Nc1ccccc1F	·	·	·	0	15*	3	8
COC(=O)c1cn[nH]c1NC(=S)Nc1ccc(C)cc1Cl	-19	-3	-11	11	-2	·	·
O=C(CSc1ccc2nnc(-c3cccc(F)c3)n2n1)N1CCCc2ccccc21	·	-1	·	2	9.1*	9.7*	8
CC(C)(C)c1cc(CCC(=O)NNC(=S)NC(=O)c2ccccc2)cc(C(C)(C)C)c1O	·	-5	·	-5	35*	37*	29*
O=C(Nc1cccc(O)c1)C(Cc1ccccc1)N1C(=O)c2cccc3cccc(c23)C1=O (configuration not stated)	·	-10	·	-2	10*	5	1
CC(C)Sc1nnc(CNC(=O)C23CC4CC(CC(C4)C2)C3)n1C1CCCCC1	·	-5	·	0	0	·	·
O=C(Nc1ccc2c(c1)OCO2)OCc1ccccc1	6	4	-6	-1	12*	-1	-1
O=C(/C=C/c1ccco1)Nc1cc(Cl)ccc1C(=O)O	·	-5	·	-8	12*	-1	-2
COc1ccccc1CNC(=O)c1cn(C)c(=O)c2cc(OC)c(OC)cc12	-18	2	12	-2	-1	·	·
CCN(CC)C(c1ccc(F)cc1)c1nnnn1C1CCCCC1 (configuration not stated)	-18	-1	-7	-1	9.8*	0	-1
